The campaign covered roughly 360,000 compounds. About 3,100 (0.86%) were called active. What follows is part of a selection rich in actives, with near analogues and random picks from the rest. A number with no mark means an inactive call.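 The calls were made as follows: active = at least 50% inhibition at 5 µM, scaled per plate between neutral and stimulator controls; inactive = the rest.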
Assay: NF-kB reporter blockers in CF airway cells – cell-based, GFP fluorescence, uHTS, primary screen (AID 588850);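 also: PAF is a Pseudomonas aeruginosa culture filtrate used as stimulus; plate controls were PAF-stimulated DMSO wells for no effect and unstimulated DMSO wells for full effect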
Conditions: KKLEB NF-kB-GFP reporter, PAF-induced, GFP fluorescence overnight; at 5 µM; hits give high values
In the case of `Cc1ccc(NS(=O)(=O)c2ccc3c(c2)oc(=O)n3C)c(C)c1`, the inhibition is reported as 21.8%.
In the case of `Cc1c(-c2ccccc2)n[nH]c1C(=O)N=Nc1c(O)[nH]c2ccccc12`, the inhibition is reported as -0.9%.
`O=C(O)c1ccc2c(=O)n3c(nc2c1)/C(=C/c1ccc(Cl)c([N+](=O)[O-])c1)CC3` showed an inhibition of -4%.
With `COc1ccc(S(=O)(=O)N2CCN(CC(=O)N3CCNC3=O)CC2)cc1OC` the inhibition was 0.2%.
For `COc1ccc(-c2cc(C(=O)N(C)CC(=O)Nc3ccccc3Cl)c3ccccc3n2)cc1OC`, the inhibition was 22.9%.
`Cc1cc(Br)cn2c(Cc3cccc(F)c3)c(-c3cccc(Br)c3)nc12` gave an inhibition of 47.6%.
Compound `CCCNC(=O)c1c(Cl)cnn1-c1ccc(C)cc1` has an inhibition of 9.5%.
In the case of `CC(C)=CC(=O)Nc1nnc(-c2ccc(F)cc2)s1`, the inhibition is reported as 0.2%.
Work on `CC(=O)c1ccc(N2CCN(S(=O)(=O)c3c(C)[nH]c(=O)[nH]c3=O)CC2)cc1` yielded an inhibition of 13.2%.
With `O=C1C(Cl)=C(Oc2ccccc2)C(=O)c2ccccc21` the inhibition was 59.1% (active).
Work on `NC(=O)c1nsc(C(=O)N(CC(=O)NCc2ccc(F)cc2)Cc2ccco2)c1N` yielded an inhibition of 6.2%.
With `CC(=O)Nc1ccc(NC(=O)C(C)OC(=O)c2ccccc2C(=O)c2ccc(Cl)c([N+](=O)[O-])c2)cc1` (configuration not stated) the inhibition was 81.1% (active).
Work on `COc1cccc(CC(=O)N2CCCC(CCC(=O)N3CCN(c4ccccn4)CC3)C2)c1` (configuration not stated) yielded an inhibition of 12.7%.
With `CN(CC(=O)NNC(=O)CNC(=O)c1ccccc1Cl)S(=O)(=O)c1ccc(Cl)cc1` the inhibition was 60.5% (active).
For `O=C(CSc1nc(C2CC2)nc2ccccc12)Nc1cccc(O)c1`, the inhibition was 50.1% (active).
For `CNCC(O)c1ccc(O)c(O)c1` (configuration not stated), the inhibition was 12.4%.
For `COC(=O)Cc1c(O)ccn(Cc2cccc(C(F)(F)F)c2)c1=O`, the inhibition was -7.8%.
For `Cc1ccc(NC(=O)Nc2cc(-c3ccccc3)nn2C)cc1Cl`, the inhibition was -3.9%.
`COc1cc(OC)cc(C(=O)N[C@H](C(=O)NNC(=O)c2ccc(Br)cc2)C(C)C)c1` showed an inhibition of -8.2%.
For `O=[N+]([O-])c1ccc(Oc2ccc(F)cc2Br)c2ccncc12`, the inhibition was 65% (active).
With `CCNc1nc(N)nc(Oc2ccc(OCC)nn2)n1` the inhibition was -19.3%.
With `Fc1ccc(Nc2nnns2)cc1` the inhibition was -11.2%.
`COc1ccc(C(=NN)c2ccc(OC)cc2)cc1` showed an inhibition of -2.7%.
`CCCCn1ccnc1C(=O)c1cccc(S(=O)(=O)N2c3ccccc3CC2C)c1` (configuration not stated) showed an inhibition of 2.6%.
In the case of `CCCCCCCCc1c(O)nc(-n2[nH]c(C)c(CCO)c2=O)[nH]c1=O`, the inhibition is reported as 12.1%.
For `CCOC(=O)c1c(C)[nH]c2c1-c1ccccc1C(=O)C2=O`, the inhibition was 86.7% (active).
Compound `COc1ccc(NC(=O)/C(C#N)=C\c2cc(OC)c(OCc3ccc(C(=O)O)cc3)cc2Br)cc1` has an inhibition of -82.3%.
In the case of `CSc1ccc(CN2CCC2(C)C(=O)Nc2ccc(C)c(O)c2)cc1` (configuration not stated), the inhibition is reported as 0%.
For `CCCC(C(=O)NC1CCCC1)N(C(=O)Cn1nnc(-c2ccc(C)o2)n1)c1cccc(O)c1` (configuration not stated), the inhibition was -12.5%.
In the case of `Cn1c(=O)c2c(n(Cc3ccccc3)c1=O)NC(=O)C2CC(=O)N1CCc2ccccc2C1` (configuration not stated), the inhibition is reported as 18%.
In the case of `COC(=O)CNC(=O)C(CCSC)NC(C)=O` (configuration not stated), the inhibition is reported as -2.1%.
`CC(C)Cn1cnc2c1c(=O)n(CC(O)c1ccccc1)c(=O)n2CC(C)C` (configuration not stated) gave an inhibition of 9%.
With `CS(=O)(=O)N(CC(=O)Nc1ccc(F)cc1F)c1cccc([N+](=O)[O-])c1` the inhibition was 10.1%.
For `O=C(O)C1CCCN(CCC=C(c2ccccc2)c2ccccc2)C1` (configuration not stated), the inhibition was 9.2%.
For `COc1ccc(-c2cc3nc(NCCOc4ccccc4)ccn3n2)cc1`, the inhibition was 20.8%.
In the case of `COC(=O)C1=C(C)NC2=C(C(=O)c3ccccc32)C1c1ccc(-c2ccc(C(=O)O)cc2)o1` (configuration not stated), the inhibition is reported as 76.6% (active).
Compound `O=C(Cc1ncc(C(F)(F)F)cc1Cl)Nc1cccc(Br)c1` has an inhibition of 7.6%.
For `Cc1cccc(-n2nc3c(c2NC(=O)c2cc4ccccc4o2)CS(=O)(=O)C3)c1`, the inhibition was 4.3%.
With `Cc1nn(-c2ccccc2)c(C)c1/C=N/NC(=O)CSc1nc2ccccc2c(=O)n1-c1ccccc1` the inhibition was 23.3%.
With `Cc1ccc(/C=N/NC(=O)COc2ccccc2-c2ccccc2)cc1` the inhibition was 51.1% (active).
Work on `CCC12CN3CC(CC)(CN(C1)C31C(=O)N(C)c3ccc(C)cc31)C2=O` (configuration not stated) yielded an inhibition of 8.9%.
For `Cc1ccc(NC(=S)Nc2ncccc2C)c(C)c1`, the inhibition was -2.7%.
With `O=C(Nc1nnc(Cc2ccc(Cl)cc2)s1)c1cccnc1` the inhibition was 2.8%.
`O=C(O)c1cc(S(=O)(=O)N(Cc2ccccc2)c2cccc(C(F)(F)F)c2)ccc1Cl` gave an inhibition of -4.7%.
`CSc1ccccc1C(=O)Nc1cccc(C(C)=O)c1` showed an inhibition of -14.6%.
`COc1cc(OC)cc(C(=O)Nc2ccc(-c3nc4ccccc4o3)c(O)c2)c1` gave an inhibition of -44.7%.
For `CC(C)CC1C(=O)N(Cc2cn(CC3CCCCC3)nn2)CCS(=O)(=O)N1Cc1ccc(-c2ccc(Cl)cc2)cc1` (configuration not stated), the inhibition was 55.8% (active).
For `O=C(Nc1ccc(C(=O)N2CCOCC2)cc1)Nc1cccc(C(F)(F)F)c1`, the inhibition was 55.4% (active).
In the case of `NC(=O)c1sc2nc3c(c(-c4ccccc4)c2c1N)CCC3`, the inhibition is reported as 78.3% (active).
For `CCN1CCC2(CC1)N=C(c1ccc(F)cc1)C(=S)N2C(=O)c1ccc(C)cc1`, the inhibition was 18%.
In the case of `CC1CCCC(NC(=O)COC(=O)c2ccccc2C(=O)N(C)C2CCCCC2)C1C` (configuration not stated), the inhibition is reported as 17.7%.
`COc1ccccc1C(=O)Nc1nc2nc(-c3ccccc3)cc(=O)n2[nH]1` showed an inhibition of -8%.
Compound `O=C(Nc1ccc(S(=O)(=O)N2CCCCCC2)cc1)c1c(F)cccc1F` has an inhibition of -20.3%.
In the case of `O=C(COc1ccc([N+](=O)[O-])cc1)Nc1cccc(C(=O)Nc2ccccc2C(=O)O)c1`, the inhibition is reported as -36%.
Compound `COc1ccc(-c2cc(C3CCN(c4ncccc4[N+](=O)[O-])CC3)[nH]n2)cc1` has an inhibition of 18.1%.
In the case of `O=C(Nc1nnc(S(=O)(=O)N2CCCCCC2)s1)c1cccc(Br)c1`, the inhibition is reported as 57% (active).
Compound `CC(=O)N1c2ccc(S(=O)(=O)NCCC(=O)N(C)C3CCCCC3)cc2CC1C` (configuration not stated) has an inhibition of 3.2%.

— PubChem BioAssay AID588850 (Sanford-Burnham Center for Chemical Genomics, 2011)
